Experimental data reported in PubChem BioAssay (Tox21).
Values joined by “and” are separate entries in the source; they are usually repeats but may differ in a detail not shown here. Equal values may be shown once. Unmarked numbers belong to inactive results. Inconclusive results are not listed. Entries that show only a call come without a potency. Active and inactive are the calls of the source. Calls come from the whole dose curve.

Legend:
[1] = target: Acetylcholinesterase (Homo sapiens) (UniProt P22303); assay: Acetylcholinesterase (AChE) small molecule antagonists: colormetric cell-based qHTS assay (AID 1347395); note: nearly all actives have a fitted effect of over 30% in size
Chain of Acetylcholinesterase (Homo sapiens) (P22303 whole entry, looked up): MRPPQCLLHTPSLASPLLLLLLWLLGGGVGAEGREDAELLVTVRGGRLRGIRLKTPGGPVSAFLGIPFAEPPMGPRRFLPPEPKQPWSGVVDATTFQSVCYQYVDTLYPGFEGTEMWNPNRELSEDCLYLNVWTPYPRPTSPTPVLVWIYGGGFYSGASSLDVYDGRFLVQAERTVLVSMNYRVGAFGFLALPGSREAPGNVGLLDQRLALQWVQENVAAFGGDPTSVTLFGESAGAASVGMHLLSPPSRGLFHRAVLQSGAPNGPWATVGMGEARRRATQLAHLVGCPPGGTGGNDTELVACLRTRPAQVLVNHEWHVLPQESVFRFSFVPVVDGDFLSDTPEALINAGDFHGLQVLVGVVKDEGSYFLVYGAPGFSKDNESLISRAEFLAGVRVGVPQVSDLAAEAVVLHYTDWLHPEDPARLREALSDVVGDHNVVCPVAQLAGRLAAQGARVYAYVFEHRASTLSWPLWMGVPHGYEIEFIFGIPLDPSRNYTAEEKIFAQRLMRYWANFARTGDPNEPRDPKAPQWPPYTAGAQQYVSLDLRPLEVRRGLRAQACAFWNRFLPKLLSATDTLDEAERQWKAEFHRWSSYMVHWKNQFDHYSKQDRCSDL
How it was run: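 Endogenous AChE of human neuroblastoma SH-SY5Y cells was measured with an Ellman-type DTNB/acetylthiocholine mix. Compound pretreatment lasted 30 min at 37 C; substrate reaction ran 90 min at 37 C.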

[2] = target: Acetylcholinesterase (Homo sapiens) (UniProt P22303); assay: Acetylcholinesterase (AChE) small molecule antagonists: enzyme-based qHTS assay (AID 1347397); details: Potency: AChE enzyme activity inhibition; outcome: AChE enzyme activity inhibition; note: nearly all actives have a fitted effect of over 55% in size
How it was run: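 First, recombinant human AChE (50 mU/mL as dispensed) received test compound or DMSO. Second, plates stood 30 min at room temperature. Third, DTNB and acetylthiocholine were added, followed by 10 min at room temperature and colorimetric detection.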

[3] = target: Acetylcholinesterase (Homo sapiens) (UniProt P22303); assay: Acetylcholinesterase (AChE) small molecule antagonists: fluorescence cell-based qHTS assay (AID 1347398); details: Potency: AChE activity; outcome: AChE activity; note: nearly all actives have a fitted effect of over 50% in size
How it was run: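 Homogeneous quantitative HTS format. SH-SY5Y cells seeded at 2,000 per well settle overnight at 37 C. Compound pretreatment runs 30 min (37 C, 5% CO2); substrate/probe mix then reacts 40 min at RT before reading 490/520 nm.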

[4] = target: Acetylcholinesterase (Homo sapiens) (UniProt P22303); assay: Acetylcholinesterase (AChE) small molecule antagonists: enzyme-based qHTS assay with human liver microsomes (AID 1347399); details: Potency: qHTS inhibition; outcome: qHTS inhibition; note: nearly all actives have a fitted effect of over 60% in size
How it was run: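 Recombinant human AChE (50 mU/mL in the enzyme mix) and human liver microsomes (0.25 mg/mL final) were preincubated with compound and NADPH (0.25 mg/mL final) for 30 min at 37 C. Acetylthiocholine/DTNB was then added; thiocholine was read colorimetrically after 10 min at room temperature.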
Potency is the fitted concentration of half-maximal effect.

Row | SMILES | Potency [1] | Potency [2] | Potency [3] | Potency [4] | activity, negative = inhibition [1] | activity change, negative = inhibition [2] | activity change, negative = inhibition [3] | activity change, negative = inhibition [4]
1 | COC1=CC(=O)C[C@@H](C)[C@]12Oc1c(Cl)c(OC)cc(OC)c1C2=O | inactive | inactive | inactive | inactive | – | – | – | –
2 | O=C1CCCC1 | inactive | inactive | inactive | inactive | – | – | – | –
3 | S=C(NC1CCCCC1)NC1CCCCC1 | inactive | inactive | inactive | inactive | – | – | – | –
4 | CCOC(=O)[C@H](O)[C@@H](O)C(=O)OCC | inactive | inactive | inactive | inactive | – | – | – | –
5 | Cc1ccccc1C(N)=O | inactive | inactive | inactive | inactive | – | – | – | –
6 | O=C1C(c2[nH]c3ccccc3c2O)=Nc2ccccc21 | inactive | inactive | inactive | inactive | – | – | – | –
7 | Cc1ccc(C(C)(C)C)cc1 | inactive | inactive | inactive | inactive | – | – | – | –
8 | CC(=O)Nc1ccc(N=Nc2cc(C)ccc2O)cc1 | inactive | 22.4 µM (active) | inactive | inactive | – | – | – | –
9 | OCc1cccc(Oc2ccccc2)c1 | inactive | inactive | inactive | inactive | – | – | – | –
10 | Cc1cc(=O)oc2cc(O)cc(O)c12 | inactive | inactive | inactive | inactive | – | – | – | –
11 | CC(C)(C)c1ccc(OC2CCCCC2O)cc1 (stereo not given) | inactive | inactive | inactive | inactive | – | – | – | –
12 | Clc1cccc(C(c2ccc3nc[nH]c3c2)n2ccnc2)c1 (stereo not given) | inactive | inactive | inactive | inactive | – | – | – | –
13 | COc1cc2c(cc1N)oc1ccccc12 | inactive | inactive | inactive | inactive | – | – | – | –
14 | CC1CCC2CC1C2(C)C (stereo not given) | inactive | inactive | inactive | inactive | – | – | – | –
15 | CCCOC(=O)c1cc(O)c(O)c(O)c1 | inactive | inactive | inactive | inactive | – | – | – | –
16 | COc1cc2[nH]c(=O)[nH]c(=O)c2cc1OC | inactive | inactive | inactive | inactive | – | – | – | –
17 | FC(F)(F)c1ccccc1Cl | inactive | inactive | inactive | inactive | – | – | – | –
18 | Cn1cnc2c(F)c(Nc3ccc(Br)cc3Cl)c(C(=O)NOCCO)cc21 | inactive | inactive | inactive | inactive | – | – | – | –
19 | O=C(O)c1[nH]n(-c2ccc(S(=O)(=O)O)cc2)c(=O)c1N=Nc1ccc(S(=O)(=O)O)cc1 | inactive | inactive | inactive | inactive | – | – | – | –
20 | Nc1ccc([N+](=O)[O-])c(N)c1 | inactive | inactive | inactive | inactive | – | – | – | –

Row | SMILES | Potency [1] | Potency [2] | Potency [3] | Potency [4] | activity, negative = inhibition [1] | activity change, negative = inhibition [2] | activity change, negative = inhibition [3] | activity change, negative = inhibition [4]
21 | CC(C)CC(C)(C)C | inactive | inactive | inactive | inactive | – | – | – | –
22 | CC(C)COC(=O)CCCCC(=O)OCC(C)C | inactive | inactive | inactive | inactive | – | – | – | –
23 | CC1=CC[C@@H]2C[C@H]1C2(C)C | – | – | – | – | 7.66% [at 23.6 µM] | 0.56% [at 23.6 µM] | 0.301% [at 23.8 µM] | -3.81% [at 23.6 µM]
24 | CC(=O)Nc1nnc(S(N)(=O)=O)s1 | inactive | inactive | inactive | inactive | – | – | – | –
25 | NC(=O)/N=N/C(N)=O | 63.5 µM (active) | 71.2 µM (active) | 7.12 µM (active) and 31.7 µM (active) | inactive | – | – | – | –
26 | OC(CCl)CCl | inactive | inactive | inactive | inactive | – | – | – | –
27 | CSc1ccc(/C=C2/C(C)=C(CC(=O)O)c3cc(F)ccc32)cc1 | inactive | inactive | inactive | inactive | – | – | – | –
28 | O=C=Nc1ccc(Cl)c(Cl)c1 | inactive | inactive | inactive | inactive | – | – | – | –
29 | c1cc(C(c2ccc(OCC3CO3)cc2)c2ccc(OCC3CO3)cc2)ccc1OCC1CO1 (stereo not given) | inactive | inactive | inactive | inactive | – | – | – | –
30 | C=CC(=O)OCCOCCOCCOCCOC(=O)C=C | inactive | inactive | inactive | inactive | – | – | – | –
31 | O=[N+]([O-])c1nccn1CO[C@@H](CO)[C@H](O)CO | inactive | inactive | inactive | inactive | – | – | – | –
32 | OC/C=C/c1ccccc1 | inactive | inactive | inactive | inactive | – | – | – | –
33 | CN(C)CCCCl | inactive | inactive | inactive | inactive | – | – | – | –
34 | CCOC(=O)CC1(C)OCC(C)O1 (stereo not given) | inactive | inactive | inactive | inactive | – | – | – | –
35 | Cc1ccc2cccnc2c1 | inactive | inactive | inactive | inactive | – | – | – | –
36 | CCCCCCC(O)CCCCCCCCCCC(=O)O (stereo not given) | inactive | inactive | inactive | inactive | – | – | – | –
37 | OC1(c2ccc(Cl)c(C(F)(F)F)c2)CCN(CCCC(c2ccc(F)cc2)c2ccc(F)cc2)CC1 | inactive | inactive | inactive | inactive | – | – | – | –
38 | CCN=c1cc2oc3cc(NCC)c(C)cc3c(-c3ccccc3C(=O)OCC)c-2cc1C | 6.31 µM (active) and 8.94 µM (active) | 17.8 µM (active) | inactive | 79.4 µM (active) and 63.3 µM (active) | – | – | – | –
39 | C1=C\CC/C=C\CC/1 | inactive | inactive | inactive | inactive | – | – | – | –
40 | C[n+]1ccn(CCO)c1 | inactive | inactive | inactive | inactive | – | – | – | –

Row | SMILES | Potency [1] | Potency [2] | Potency [3] | Potency [4] | activity, negative = inhibition [1] | activity change, negative = inhibition [2] | activity change, negative = inhibition [3] | activity change, negative = inhibition [4]
41 | CCCc1ncc(C(=O)O)s1 | inactive | inactive | inactive | inactive | – | – | – | –
42 | O=C(O)/C=C/c1cnc[nH]1 | inactive | inactive | inactive | inactive | – | – | – | –
43 | CC(CCO)CC(C)(C)C (stereo not given) | inactive | inactive | inactive | inactive | – | – | – | –
44 | Cc1ccc(Cl)cc1N | inactive | inactive | inactive | inactive | – | – | – | –
45 | C=CC(=O)NC(C)(C)CS(=O)(=O)O | inactive | inactive | inactive | inactive | – | – | – | –
46 | CC(=O)[O][Al][O]C(C)=O | inactive | inactive | inactive | inactive | – | – | – | –
47 | Cc1cc(C)c(N)c(Cl)c1 | inactive | inactive | inactive | inactive | – | – | – | –
48 | CS(=O)(=O)c1ccc(Cl)cc1 | inactive | inactive | inactive | inactive | – | – | – | –
49 | CNC(=O)c1cc(Oc2ccc(NC(=O)Nc3ccc(Cl)c(C(F)(F)F)c3)cc2)ccn1 | inactive | inactive | inactive | inactive | – | – | – | –
50 | CCCCC1C(=O)N(c2ccccc2)N(c2ccccc2)C1=O | inactive | inactive | inactive | inactive | – | – | – | –
51 | CC(O)CO (stereo not given) | inactive | inactive | inactive | inactive | – | – | – | –
52 | CC(C)c1cc(C(C)C)cc(C(C)C)c1 | inactive | inactive | inactive | inactive | – | – | – | –
53 | CCOCCn1c(N2CCCN(C)CC2)nc2ccccc21 | inactive | inactive | inactive | inactive | – | – | – | –
54 | OCCN1CCN(CCCN2c3ccccc3C=Cc3ccccc32)CC1 | inactive | inactive | inactive | inactive | – | – | – | –
55 | Cc1cc(C)c(S(=O)(=O)O)cc1N=Nc1cc(S(=O)(=O)O)c2ccccc2c1O | inactive | inactive | inactive | inactive | – | – | – | –
56 | CC1=C(O)C(=O)OC1C (stereo not given) | inactive | inactive | inactive | inactive | – | – | – | –
57 | CN1Cc2cc(C(=O)N3CCC(C4CCNCC4)CC3)ccc2NC(CC(=O)O)C1=O (stereo not given) | inactive | inactive | inactive | inactive | – | – | – | –
58 | CC12CCC(C1)C(C)(C)C2O (stereo not given) | inactive | inactive | inactive | inactive | – | – | – | –
59 | O=C(OCc1ccccc1)c1ccc(O)cc1 | inactive | inactive | inactive | inactive | – | – | – | –
60 | CCCCCC(=O)O[C@]1(C(C)=O)CC[C@H]2[C@@H]3CCC4=CC(=O)CC[C@]4(C)[C@H]3CC[C@@]21C | inactive | inactive | inactive | inactive | – | – | – | –
